Active and inactive are the calls of the source. A call without a number means that no potency is given here. Calls come from the whole dose curve; as a rule, active = well fitted curve in the direction sought with a large enough effect in the repeat runs; inconclusive = weak or mixed curves; inactive = flat fitted curve, though single readings scatter. Non-standard residues stand in square brackets, D forms with d. Residues, ends and D or L forms follow the SMILES beside them. Orn = NCCC[C@H](N)C(=O)O
Experiment: qHTS assay to test for compound auto fluorescence at 460 nm (blue) in HEK293 cells (AID 720678)
Details: blue autofluorescence 405/460 nm; series mostly up to 46 µM
Text: National Center for Advancing Translational Sciences [NCATS]
NIH Chemical Genomics Center [NCGC]
U.S. Environmental Protection Agency [EPA]
National Institutes of Environmental Health Sciences [NIEHS]
National Toxicology Program [NTP]
U.S. Food and Drug Administration [FDA]
Compound auto fluorescence often interferes with screening of the compound library against various biological targets and signaling pathways. Some of these compounds may have fluorophoric properties. Such properties may interfere with the assay outputs resulting in false positives and/or negatives. To decrease such complications and ensure the compound activities are relevant in terms of biological response, the Tox21 10K compound library was screened for auto fluorescence.
From the fluorophores used as reporter signals in our screening assays, the auto fluorescence equivalencies of compounds against three fluorophores have been evaluated: Triamterene, Fluorescein and Rose Bengal sodium for blue, green and red fluorescence, respectively. The fluorescence intensities were measured using Excitation/Emission wavelengths at 405/460nm, 485/535nm and 540/590nm for blue, green and red labels, respectively. This assay includes the blue fluorescence data.
Tox21 Assay Protocol Summary:
2,000 HEK293 cells in 5 uL of culture medium containing 10% dialyzed FBS per well were dispensed into black wall/clear bottom 1536-well plates using a Multidrop Combi Dispenser (Thermo Scientific). The assay plates were incubated for 4-5 hr at 37C to allow cell attachment to the well bottom, followed by the transfer of 23 nL compound or DMSO vehicle by a pintool work station (Kalypsys, San Diego, CA). After the assay plates were incubated overnight at 37C and 5% CO2, fluorescence intensities in the assay plates were measured by an Envision (PerkinElmer, Shelton, CT) plate reader using three labels for measuring blue, green and red fluorescence at […] 460, 535 and 590nm respectively.

Compound | Potency
C[C@H](Cc1ccc(O)c(O)c1)[C@@H](C)Cc1ccc(O)c(O)c1 | inactive
COC(=O)C[C@](O)(CCCC(C)(C)O)C(=O)O[C@@H]1C(OC)=CC23CCCN2CCc2cc4c(cc2[C@H]13)OCO4 (stereo not given in full) | inactive
CC(C)[N+]1(C)[C@@H]2CC[C@H]1CC(OC(=O)C(CO)c1ccccc1)C2 (stereo not given in full) | inactive
C[C@H](O)CN(C)C | inactive
NCCO/C=C/[C@H](N)C(=O)O | inactive
CCCCCCCCCCCCCCCCCCOCC(COP(=O)([O-])OCC[N+](C)(C)C)OC (stereo not given) | inactive
C[C@@H]1C[C@H]2[C@@H]3C[C@H](F)C4=CC(=O)C=C[C@]4(C)[C@@]3(Cl)[C@@H](O)C[C@]2(C)[C@H]1C(=O)COC(=O)C(C)(C)C | inactive
NC(N)=NCc1cccc(I)c1 | inactive
NC(N)=NCCCCN=C(N)N | inactive
CCN(CC)C(=O)[C@]1(c2ccccc2)C[C@@H]1CN | inactive
CN1CCN(CCCN2c3ccccc3Sc3ccc(Cl)cc32)CC1 | inactive
CC(=O)NC[C@H]1CN(c2ccc(N3CCOCC3)c(F)c2)C(=O)O1 | inactive
CC12CCC(C1)C(C)(C)C2=O (stereo not given) | inactive
COC1[C@@H](O[C@@H]2O[C@H](C)[C@@H](O[C@H]3C[C@@](C)(O)[C@H](OC(=O)CC(C)C)[C@H](C)O3)[C@H](N(C)C)[C@H]2O)[C@@H](CC=O)C[C@@H](C)[C@@H](O)/C=C/C=C/C[C@@H](C)OC(=O)C[C@H]1OC(C)=O (stereo not given in full) | inactive
Cc1cc(N)c2ccccc2[n+]1CCCCCCCCCC[n+]1c(C)cc(N)c2ccccc21 | inactive
CO/N=C(\C(=O)N[C@@H]1C(=O)N2C(C(=O)O)=C(CSc3nc(C)c(CC(=O)O)s3)CS[C@H]12)c1csc(N)n1 | inactive
C=C1C(CCl)(CCl)C2(Cl)C(Cl)C(Cl)C1(Cl)C2(Cl)Cl (stereo not given) | inactive
CCCCCCCCCCCCCCCC(=O)OC[C@H](COP(=O)([O-])OCC[N+](C)(C)C)OC(=O)CCCCCCCCCCCCCCC | inactive
C=C1C(=C/C=C2\CCC[C@]3(C)[C@@H]([C@H](C)CCCC(C)C)CC[C@@H]23)C[C@@H](O)C[C@@H]1O | inactive
CCCCC[C@H](O)/C=C/[C@@H]1[C@@H](C/C=C\CCCC(=O)O)[C@@H](O)C[C@H]1O | inactive

Compound | Potency
Oc1ccc(Cl)cc1C1CCCC1 | inactive
COc1c(Br)cc(Br)c(C)c1Br | inactive
CCCC(CCC)C(=O)OC1C[C@H]2CC[C@@H](C1)[N+]2(C)C (stereo not given in full) | inactive
CCN(CC)CCn1c(=O)c(Cc2ccc(OC)cc2)nc2ccccc21 | inactive
O=C(O)c1cc(O)c2c(c1)[C@H]([C@H]1c3cc(C(=O)O)cc(O)c3C(=O)c3c(O[C@@H]4O[C@H](CO)[C@@H](O)[C@H](O)[C@H]4O)cccc31)c1cccc(O[C@@H]3O[C@H](CO)[C@@H](O)[C@H](O)[C@H]3O)c1C2=O | inactive
CO/N=C(\C(=O)N[C@@H]1C(=O)N2C(C(=O)[O-])=C(C[n+]3cccc4c3CCC4)CS[C@H]12)c1csc(N)n1 | inactive
CCCn1c(=O)[nH]c(=O)c2[nH]cnc21 | inactive
CC(C)C[C@@H]1NC(=O)[C@H](CCCN)NC(=O)[C@H](C(C)C)NC(=O)[C@@H]2CCCN2C(=O)[C@@H](Cc2ccccc2)NC(=O)[C@H](CC(C)C)NC(=O)[C@H](CCCN)NC(=O)[C@H](C(C)C)NC(=O)[C@@H]2CCCN2C(=O)[C@@H](Cc2ccccc2)NC1=O (cyclo(V[Orn]L[dF]PV[Orn]L[dF]P)) | inactive
COc1ccc([C@@H]2CC(=O)c3c(O)cc(O[C@@H]4O[C@H](CO[C@@H]5O[C@@H](C)[C@H](O)[C@@H](O)[C@H]5O)[C@@H](O)[C@H](O)[C@H]4O)cc3O2)cc1O | inactive
CCCCC/C=C\C=C\C(=O)OCC | inactive
CCN(CC)CC#CCOC(=O)C(O)(c1ccccc1)C1CCCCC1 (stereo not given) | inactive
CCOC(=O)[C@H](CCc1ccccc1)N[C@@H](C)C(=O)N1[C@H](C(=O)O)C[C@H]2CCCC[C@@H]21 | inactive
Cc1ccc(C(C)(C)c2ccc(C)cc2)cc1 | inactive
CC(O)(c1ccc(Cl)cc1)c1ccc(Cl)cc1 | inactive
CC[C@@]1([C@@H]2O[C@@H]([C@H]3O[C@@](O)(CO)[C@H](C)C[C@@H]3C)C[C@@H]2C)CC[C@H]([C@]2(C)CC[C@]3(C[C@H](O)[C@@H](C)[C@@H]([C@@H](C)[C@@H](OC)[C@H](C)C(=O)O)O3)O2)O1 (stereo in doubt) | inactive
O=C(O)[C@@H]1C[C@H](CP(=O)(O)O)CCN1 | inactive
Cc1cc(CC(C)CC(C)(C)C)n(O)c(=O)c1 (stereo not given) (tested in a mixture with another compound) | inactive
CO[C@H](C(=O)[C@@H](O)[C@@H](C)O)C1Cc2cc3cc(O[C@H]4C[C@@H](O[C@H]5C[C@@H](O)[C@H](O)[C@@H](C)O5)[C@@H](O)[C@@H](C)O4)c(C)c(O)c3c(O)c2C(=O)[C@H]1O[C@H]1C[C@@H](O[C@H]2C[C@@H](O[C@H]3C[C@](C)(O)[C@H](O)[C@@H](C)O3)[C@H](O)[C@@H](C)O2)[C@H](O)[C@@H](C)O1 (stereo not given in full) | inactive
C=CC1=C(C(=O)O)N2C(=O)[C@@H](NC(=O)/C(=N\O)c3csc(N)n3)[C@H]2SC1 (stereo in doubt) | inactive
CC(C)(C)c1ccc2c(S(=O)(=O)O)c(C(C)(C)C)ccc2c1 | inactive

Reference: PubChem BioAssay (Tox21)
